# Measurements: PubChem BioAssay (Tox21)
# Values without a mark were called inactive. Inconclusive results are not listed. A call without a number means that no potency is given here. Activity calls are given as the source filed them. Unless noted, the call rests on the fitted dose curve; in most records, active means well fitted curve in the direction sought with a large enough effect in the repeat runs; inconclusive means weak or mixed curves; inactive means no such curve, though single readings can be large; an effect the other way counts as inactive or inconclusive.
# Columns and labels:
# [1] = target: Luciferin 4-monooxygenase (Photinus pyralis) (UniProt P08659); experiment: qHTS assay to identify small molecule inhibitors of firefly luciferase (AID 1224835); further: nearly all actives have a fitted effect of over 25% in size; further: potency means the concentration at half of the fitted maximal effect
# How it was run: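 Biochemical qHTS: compounds run as interplate titrations against purified firefly enzyme, with D-luciferin and ATP each at its KM concentration. Light output recorded by CCD imaging.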
# [2] = qHTS assay to identify small molecule agonists of the constitutive androstane receptor (CAR) signaling pathway - cell viability counter screen (AID 1224836); further: nearly all actives have a fitted effect of over 45% in size; further: potency means the concentration at half of the fitted maximal effect
# How it was run: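 Multiplexed viability check: HepG2-CYP2B6-hCAR cells, 15-point compound dosing, 0.75 uM PK11195 final, 23 h at 37 C, CellTiter-Fluor fluorescence.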
# [3] = qHTS assay to identify small molecule antagonists of the constitutive androstane receptor (CAR) signaling pathway - cell viability counter screen (AID 1224837); further: nearly all actives have a fitted effect of over 45% in size; further: potency means the concentration at half of the fitted maximal effect
# How it was run: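 Multiplexed cytotoxicity read-out for the CAR antagonist screen: double-stable HepG2-CYP2B6-hCAR cells co-treated with 50 nM CITCO (final) and compound over 15 concentrations, incubated 23 hr, then assessed by CellTiter-Fluor fluorescence.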
# [4] = qHTS assay to identify small molecule antagonists of the estrogen related receptor signaling pathway with the pleiotropic PPARgamma coactivator (PGC) from Tox21 10K library - cell viability counter screen (AID 1224840; active means well fitted cell-killing curve with a large enough effect in the repeat runs, not every such curve was filed as active; further: nearly all actives have a fitted effect of over 40% in size; further: potency means the concentration at half of the fitted maximal effect)
# How it was run: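 Step one, plate 2,000 PGC/ERR cells per well; step two, incubate 6 h at 37 C/5% CO2; step three, pin-transfer compounds; step four, incubate 17.5 h; step five, add CellTiter-Fluor and read fluorescence after 30 min.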
# [5] = qHTS assay to identify small molecule agonists of the estrogen related receptor signaling pathway with the pleiotropic PPARgamma coactivator (PGC) from Tox21 10K library (AID 1224842); further: nearly all actives have a fitted effect of over 15% in size
# How it was run: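 PGC/ERR reporter cell line, 2,000 cells per well, incubated 6 h at 37 C before 23 nL compound in DMSO was added. After 18 h at 37 C, One-Glo luminescence read following 30 min at room temperature.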
# [6] = qHTS assay to identify small molecule agonists of the hypoxia (HIF-1) signaling pathway - cell viability counter screen (AID 1224844; calls by dose curve; further: nearly all actives have a fitted effect of over 50% in size; further: potency means the concentration at half of the fitted maximal effect)
# How it was run: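 Tox21 10K compounds were added to HRE-bla ME-180 cells (0.5% dialyzed FBS) and incubated 17 hrs at 37C; ATP-based CellTiter-Glo luminescence then reported cell viability in the same wells.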
# [7] = qHTS assay to identify small molecule agonists of the hypoxia (HIF-1) signaling pathway (AID 1224846; active means well fitted activation curve with a large enough effect in the signal ratio in the repeat runs, not every such curve was filed as active; the % refers to the signal ratio)
# How it was run: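 Steps: seed ME-180 HRE-bla cells (2,000/well, 0.5% dialyzed FBS); incubate 5 hrs at 37C; pin-transfer compounds or DMSO; incubate 17 hrs; add LiveBLAzer B/G substrate CCF4-AM; measure reporter activation by FRET.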
# [8] = qHTS assay to identify small molecule antagonists of the estrogen related receptor (ERR) signaling pathway from Tox21 library (AID 1224848); further: nearly all actives have a fitted effect of over 50% in size; further: potency means the concentration at half of the fitted maximal effect
# How it was run: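 ERR reporter cell line (from NTP) seeded 2,000 cells/well, rested 6 h at 37 C/5% CO2, then pin-dosed with compounds in DMSO. After 18 h at 37 C, ONE-Glo added; luminescence read after 30 min at room temperature.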
# [9] = qHTS assay to identify small molecule agonists of the estrogen related receptor (ERR) signaling pathway from Tox21 library (AID 1224849; calls by dose curve; further: nearly all actives have a fitted effect of over 15% in size); conditions: ERR reporter cell line, ONE-Glo luciferase, 18 h; at 92.4 µM (top of the series) unless noted
# How it was run: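 Agonist signal is luciferase luminescence from an ERR reporter cell line treated 18 h at 37 C with DMSO-dissolved compounds, read 30 min after ONE-Glo addition at room temperature.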
# [10] = qHTS RealTime-Glo MT Cell Viability Assay in HepG2 cells - 24 hour (AID 1224867); further: nearly all actives have a fitted effect of over 50% in size; further: potency means the concentration at half of the fitted maximal effect
# How it was run: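 Luminescence read-out: viable HepG2 cells reduce a prosubstrate to a NanoLuc substrate, giving a signal proportional to live cell number. Reads taken at 0, 8, 16, 24, 32 and 40 h of compound exposure at 37 C.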
# [11] = qHTS RealTime-Glo MT Cell Viability Assay in HEK293 cells - 32 hour (AID 1224868); further: nearly all actives have a fitted effect of over 50% in size; further: potency means the concentration at half of the fitted maximal effect
# How it was run: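 Nonlytic real-time viability readout: viable cells convert prosubstrate to NanoLuc substrate, giving luminescence proportional to live cell number. HEK293, 600 cells/well, compound added after 5 h, continuous culture at 37 C.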
# [12] = A CellTox Green Cytotoxicity Assay to monitor cytotoxicity in HEK293 cells - 0 hour (AID 1224869); further: nearly all actives have a fitted effect of over 50% in size
# How it was run: (§1)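 Cytotoxicity was tracked continuously in HEK293 cells by a DNA-binding dye excluded from viable cells. Compounds were transferred in DMSO 5 h after seeding; fluorescence was recorded at intervals up to 40 h.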
# [13] = qHTS RealTime-Glo MT Cell Viability Assay in HepG2 cells - 40 hour (AID 1224870); further: nearly all actives have a fitted effect of over 50% in size; further: potency means the concentration at half of the fitted maximal effect
# How it was run: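 HepG2 cells (600/well) mixed with RealTime-Glo MT reagent, settled 5 h at 37 C/5% CO2 before compound addition. Nonlytic NanoLuc luminescence from viable-cell prosubstrate reduction read repeatedly during 40 h treatment at 37 C.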
# [14] = A CellTox Green Cytotoxicity Assay to monitor cytotoxicity in HEK293 cells - 40 hour (AID 1224871); further: nearly all actives have a fitted effect of over 45% in size; further: potency means the concentration at half of the fitted maximal effect
# How it was run: as §1
# [15] = target: Nuclear receptor subfamily 1 group I member 3 (Homo sapiens) (UniProt Q14994); experiment: qHTS assay to identify small molecule agonists of the constitutive androstane receptor (CAR) signaling pathway (AID 1224839); further: nearly all actives have a fitted effect of over 15% in size; further: potency means the concentration at half of the fitted maximal effect;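 on activation: HepG2 cells stably carrying human CAR and a CYP2B6 luciferase reporter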
# How it was run: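 Using human hepatoma HepG2 cells engineered with hCAR and a CYP2B6-2.2kb reporter, 15-concentration compound series were incubated 24 h alongside PK11195 at 0.75 uM final, with luminescence quantified afterwards.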
# [16] = qHTS assay to identify small molecule antagonists of the estrogen related receptor signaling pathway with the pleiotropic PPARgamma coactivator (PGC) from Tox21 10K library (AID 1224841; call rule not given here; further: potency means the concentration at half of the fitted maximal effect)
# How it was run: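 Antagonism in this quantitative HTS is taken from loss of luciferase signal in PGC/ERR cells. Cells (2,000/well) are treated with compounds in DMSO after a 6 h settling period and read by One-Glo luminescence after 18 h.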
# [17] = target: Thyrotropin receptor (Homo sapiens) (UniProt P16473); experiment: qHTS assay to identify small molecule agonists of the thyroid stimulating hormone receptor (TSHR) signaling pathway (AID 1224843; calls by dose curve; further: nearly all actives have a fitted effect of over 45% in size; further: potency means the concentration at half of the fitted maximal effect)
# How it was run: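 TSHR-HEK293 cells in agonist mode, 30 min room-temperature step, then cAMP measured by competitive HTRF (cAMP-d2 with anti-cAMP cryptate) after 1 h at room temperature. Tested at 15 concentrations in triplicate.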
# [18] = qHTS assay to identify small molecule agonists of H2AX - cell viability counter screen (AID 1224847; calls by dose curve; further: nearly all actives have a fitted effect of over 30% in size; further: potency means the concentration at half of the fitted maximal effect)
# How it was run: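 After overnight plating of 1000 CHO-K1 cells per well, a 15-concentration compound series was applied for 3 hr at 37C. Luminescence from CellTiter-Glo, read following 30 min at room temperature, reflected cell viability.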
# [19] = target: Nuclear receptor subfamily 1 group I member 3 (Homo sapiens) (UniProt Q14994); experiment: qHTS assay to identify small molecule antagonists of the constitutive androstane receptor (CAR) signaling pathway (AID 1224838); further: nearly all actives have a fitted effect of over 40% in size
# How it was run: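 Compounds were titrated across 15 concentrations onto HepG2 cells double-stably expressing hCAR and a CYP2B6-2.2kb reporter, together with 50 nM CITCO (final). After 24 h at 37 C, luciferase activity was measured by luminescence.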
# [20] = qHTS assay to identify small molecule agonists of H2AX (AID 1224845; active means well fitted activation curve with a large enough effect in the signal ratio in the repeat runs, not every such curve was filed as active; the % refers to the signal ratio; further: potency means the concentration at half of the fitted maximal effect)
# How it was run: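 Wild-type CHO-K1 cells, plated overnight, exposed 3hr at 37C to 15 concentrations (0.76% DMSO final). Lysed, then HTRF anti-pH2AX (S139) cryptate and anti-H2AX-d2 antibodies, 24 hr room temperature; 665/620 nm emission read.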
# Thyrotropin receptor (Homo sapiens), sequence (P16473 whole entry, looked up): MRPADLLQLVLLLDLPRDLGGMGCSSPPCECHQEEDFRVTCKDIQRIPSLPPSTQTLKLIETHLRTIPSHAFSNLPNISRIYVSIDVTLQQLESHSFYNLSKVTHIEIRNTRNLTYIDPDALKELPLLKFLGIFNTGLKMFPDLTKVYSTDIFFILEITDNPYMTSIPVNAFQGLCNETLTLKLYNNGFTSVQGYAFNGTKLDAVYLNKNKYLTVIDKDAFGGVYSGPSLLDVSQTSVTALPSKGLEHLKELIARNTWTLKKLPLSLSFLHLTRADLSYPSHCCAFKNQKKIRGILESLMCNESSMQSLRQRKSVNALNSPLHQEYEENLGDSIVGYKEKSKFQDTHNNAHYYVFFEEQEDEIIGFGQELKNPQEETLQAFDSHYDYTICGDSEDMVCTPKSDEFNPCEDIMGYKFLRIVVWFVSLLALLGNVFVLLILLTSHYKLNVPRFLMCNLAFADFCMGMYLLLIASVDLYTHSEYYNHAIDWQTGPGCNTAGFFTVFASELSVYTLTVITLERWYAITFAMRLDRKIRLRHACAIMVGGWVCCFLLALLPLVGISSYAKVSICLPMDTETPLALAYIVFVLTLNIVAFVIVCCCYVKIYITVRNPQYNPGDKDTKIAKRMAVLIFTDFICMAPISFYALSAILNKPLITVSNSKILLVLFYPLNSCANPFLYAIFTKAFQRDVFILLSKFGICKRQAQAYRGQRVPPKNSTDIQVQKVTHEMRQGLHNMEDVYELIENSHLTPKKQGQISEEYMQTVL
# Luciferin 4-monooxygenase (Photinus pyralis), sequence (P08659 whole entry, looked up): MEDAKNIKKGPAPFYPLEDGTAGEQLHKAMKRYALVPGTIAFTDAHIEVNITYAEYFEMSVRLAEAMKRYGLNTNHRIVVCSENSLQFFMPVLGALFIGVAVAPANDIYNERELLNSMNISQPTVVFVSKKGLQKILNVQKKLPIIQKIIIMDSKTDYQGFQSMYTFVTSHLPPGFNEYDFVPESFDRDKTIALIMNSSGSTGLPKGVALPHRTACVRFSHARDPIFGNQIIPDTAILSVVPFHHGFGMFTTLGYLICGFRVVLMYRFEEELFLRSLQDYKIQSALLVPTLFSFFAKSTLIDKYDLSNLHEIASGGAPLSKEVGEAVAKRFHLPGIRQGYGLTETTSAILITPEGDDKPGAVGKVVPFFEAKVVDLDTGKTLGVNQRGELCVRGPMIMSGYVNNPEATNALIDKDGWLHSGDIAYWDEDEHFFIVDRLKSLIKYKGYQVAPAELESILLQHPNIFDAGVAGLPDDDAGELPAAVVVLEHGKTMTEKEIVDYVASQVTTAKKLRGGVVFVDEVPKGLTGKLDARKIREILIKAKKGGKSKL
# Nuclear receptor subfamily 1 group I member 3 (Homo sapiens), sequence (Q14994 whole entry, looked up): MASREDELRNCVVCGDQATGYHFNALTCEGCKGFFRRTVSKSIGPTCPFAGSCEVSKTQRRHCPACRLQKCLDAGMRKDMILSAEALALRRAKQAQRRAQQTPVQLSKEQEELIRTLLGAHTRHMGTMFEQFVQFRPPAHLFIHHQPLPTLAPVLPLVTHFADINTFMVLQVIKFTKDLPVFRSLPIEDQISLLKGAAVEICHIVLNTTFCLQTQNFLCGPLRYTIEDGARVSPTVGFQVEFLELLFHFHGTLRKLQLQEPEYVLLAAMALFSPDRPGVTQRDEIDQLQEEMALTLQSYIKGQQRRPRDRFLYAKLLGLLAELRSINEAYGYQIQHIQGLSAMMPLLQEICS
Compound,Potency [1],Potency [2],Potency [3],Potency [4],Potency [5],Potency [6],Potency [7],Potency [8],"activity change, positive = activation [9]",Potency [10],Potency [11],Potency [12],Potency [13],Potency [14],Potency [15],Potency [16],Potency [17],Potency [18],Potency [19],Potency [20]
CCC(C)Nc1c([N+](=O)[O-])cc(C(C)(C)C)cc1[N+](=O)[O-] (centres undefined),71 µM (active),inactive,inactive,inactive,inactive,inactive,inactive,inactive,11.9%,inactive,inactive,inactive,inactive,inactive,–,–,–,–,–,–
Fc1ccc(C(OCCN2CCN(CCCc3ccccc3)CC2)c2ccc(F)cc2)cc1,inactive,21.1 µM (active),21.1 µM (active),26.6 µM (active),inactive,16.9 µM (active),–,6.68 µM (active),-58.9% [at 42.5 µM],23.9 µM (active),–,inactive,26.8 µM (active),21.3 µM (active),inactive,11.9 µM (active),inactive,55.2 µM (active),–,–
CNC(C)(C)Cc1ccccc1,inactive,inactive,inactive,inactive,–,inactive,inactive,–,–,inactive,inactive,inactive,inactive,–,–,–,inactive,inactive,inactive,inactive
CCOP(=S)(OCC)SC(CCl)N1C(=O)c2ccccc2C1=O (centres undefined),inactive,inactive,inactive,inactive,inactive,inactive,inactive,–,–,inactive,inactive,inactive,inactive,inactive,–,–,–,inactive,inactive,–
CCOP(=S)(NC(C)C)Oc1ccccc1C(=O)OC(C)C (centres undefined),inactive,inactive,inactive,–,inactive,6.16 µM (active),–,30.6 µM (active),-39.6%,–,43.6 µM (active),inactive,–,inactive,7.7 µM (active),30.6 µM (active),inactive,–,–,inactive
Nc1c(Cl)c(Cl)c(Cl)c(Cl)c1Cl,inactive,inactive,inactive,inactive,–,inactive,inactive,–,–,inactive,inactive,inactive,inactive,inactive,–,–,–,inactive,inactive,inactive
ClC(Cl)C(Cl)(Cl)Cl,inactive,inactive,inactive,inactive,–,inactive,inactive,–,–,inactive,inactive,inactive,inactive,inactive,–,–,inactive,inactive,–,inactive
CCN(CC)CCN1C(=O)CN=C(c2ccccc2F)c2cc(Cl)ccc21,inactive,inactive,inactive,inactive,inactive,inactive,inactive,inactive,-10.4% [at 42.5 µM],inactive,inactive,inactive,inactive,–,–,inactive,inactive,inactive,–,inactive
O=C(NC(=O)c1c(F)cccc1F)Nc1ccc(Oc2ccc(C(F)(F)F)cc2Cl)cc1F,inactive,inactive,inactive,inactive,–,inactive,inactive,–,–,inactive,43.6 µM (active),inactive,inactive,inactive,–,–,–,–,inactive,inactive
CC#C[C@]1(O)CC[C@H]2[C@@H]3C[C@H](C)C4=CC(=O)CC[C@]4(C)[C@H]3CC[C@@]21C,inactive,inactive,inactive,inactive,–,inactive,inactive,–,–,inactive,–,inactive,inactive,inactive,inactive,–,inactive,inactive,–,7.8 µM (active)
Cc1nn(-c2cc(NS(C)(=O)=O)c(Cl)cc2Cl)c(=O)n1C(F)F,inactive,inactive,inactive,inactive,inactive,inactive,inactive,inactive,-8.62%,inactive,inactive,inactive,inactive,inactive,–,inactive,inactive,inactive,–,–
CC1(C)[C@H](/C=C2\CCSC2=O)[C@@H]1C(=O)OCc1coc(Cc2ccccc2)c1,inactive,inactive,inactive,inactive,–,inactive,–,–,–,inactive,–,inactive,inactive,inactive,–,–,–,–,inactive,inactive
ClC1=C(Cl)[C@]2(Cl)[C@@H]3[C@H]4C[C@H]([C@@H]5O[C@H]45)[C@@H]3[C@@]1(Cl)C2(Cl)Cl,inactive,inactive,inactive,inactive,inactive,inactive,inactive,–,-25%,inactive,inactive,–,inactive,inactive,–,–,4.32 µM (active),inactive,–,inactive
N#CSCc1ccccc1,inactive,inactive,inactive,–,–,inactive,inactive,–,–,inactive,inactive,inactive,inactive,inactive,inactive,–,inactive,inactive,–,inactive
CC(C)=CC1C(C(=O)OC(C#N)c2cccc(Oc3ccccc3)c2)C1(C)C (centres undefined),inactive,inactive,inactive,inactive,inactive,inactive,inactive,inactive,–,inactive,inactive,inactive,inactive,inactive,–,–,–,inactive,–,inactive
CC(Cc1ccccc1)N(C)Cc1ccco1 (centres undefined),inactive,inactive,inactive,inactive,–,inactive,inactive,–,–,inactive,–,inactive,inactive,inactive,–,–,inactive,inactive,–,inactive
